CRFBP-R2 agonist – CRF-BP/CRF-R2 complex agonism; HEK293 CRF-R2/CRF-BP, calcium dye fluorescence (FLIPR); percent of saturating CRF peptide response; activation, % at 13.2 µM; 350,000 tested, 0.46% active; AID 588473;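 active means activation of at least 50%, plus an integration ratio under a set limit after plate pattern correction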;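 further: plate controls were neutral control wells without compound for no effect and CRF at EC100 for full effect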
CRFR2-BP antag – antagonists of CRF-binding protein/CRF-R2 receptor complex. HEK293 CRF-R2/CRF-BP, CRF-induced calcium fluorescence. inhibition, % at 11.8 µM. 350,000 tested, 0.59% active. AID 588475;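 active means inhibition of the ligand-induced calcium signal above about 50% at the single tested concentration, limit read from the data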
V-ATPase pH – regulators of yeast V-ATPase proton transport | S. cerevisiae, pHLuorin cytosolic pH fluorescence | response, % at 10 µM | 350,000 tested, 0.37% active | AID 504577; in the data active means response mostly above about 7.3%, no sharp cut-off; inactive means mostly below about 5.4%; further: actives read high
NTR1 ag – activates human neurotensin receptor 1; 330,000 tested, 0.17% active; P30989; NTR1-U2OS beta-arrestin-GFP spot imaging, agonist mode; activation, % at 20 µM;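 active means activation at or above 40% of the spot to cytoplasm intensity ratio, with at least 20 cells analyzed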;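 further: 0% = DMSO without peptide and 100% = 100 nM NTR1 peptide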
Target sequence (P30989 whole entry, looked up): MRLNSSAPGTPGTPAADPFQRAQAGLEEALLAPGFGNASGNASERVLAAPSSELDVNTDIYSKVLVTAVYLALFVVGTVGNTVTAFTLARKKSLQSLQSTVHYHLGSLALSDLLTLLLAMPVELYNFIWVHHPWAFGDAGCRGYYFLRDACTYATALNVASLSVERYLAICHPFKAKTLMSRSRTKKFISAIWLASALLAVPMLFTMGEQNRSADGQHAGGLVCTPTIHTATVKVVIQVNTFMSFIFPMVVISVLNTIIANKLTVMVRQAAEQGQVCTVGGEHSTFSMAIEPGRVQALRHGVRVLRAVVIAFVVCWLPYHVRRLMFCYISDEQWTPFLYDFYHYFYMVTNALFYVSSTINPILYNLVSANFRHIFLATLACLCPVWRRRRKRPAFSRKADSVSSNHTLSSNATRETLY
VATPase regulator – regulators of yeast V-ATPase proton transport; S. cerevisiae pHLuorin cytosolic pH; response, % at 10 µM; AID 602197; shares compounds with V-ATPase pH; 980 tested, 2% active; in the data active means response above about 24%;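 further: plate controls were vehicle wells for no effect and positive control wells for full effect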
Active calls of the source: *. Only some compounds are listed: those with a hit (about 1.5% of all), similar ones and a draw of the others.

`Cc1ccc(C(=O)CCS(=O)(=O)c2ccc(Br)cc2)cc1` gave CRFBP-R2 agonist 0, CRFR2-BP antag 8, V-ATPase pH -4 and NTR1 ag 4.
For O=C(CCC(=O)c1ccc(F)cc1)NC1CCCN(Cc2ccccc2F)C1 (stereo unspecified) the results were CRFBP-R2 agonist 0, CRFR2-BP antag 6, V-ATPase pH 0 and NTR1 ag 0.
`CC(=O)Nc1ccc(NC(=O)CSc2nnc(NC(=O)Cc3ccc(F)cc3)s2)cc1` gave CRFBP-R2 agonist 0, CRFR2-BP antag 21, V-ATPase pH 8.3*, NTR1 ag 0 and VATPase regulator 2.
O=c1c(C=Nc2ccc(Cl)cc2)c[nH]n1-c1cccc(Cl)n1 was read as CRFBP-R2 agonist 5, CRFR2-BP antag 13, V-ATPase pH 11*, NTR1 ag 1 and VATPase regulator -4.
Screening Cc1cc(C)nc(SC2=CS(=O)(=O)c3ccccc32)n1 returned CRFBP-R2 agonist -2, CRFR2-BP antag 20, V-ATPase pH 1, NTR1 ag 7 and VATPase regulator 0.
Screening CCOc1ccccc1N(CC(=O)N1CCC(C)CC1)S(=O)(=O)c1ccc(C)cc1 returned CRFBP-R2 agonist 0, CRFR2-BP antag -8, V-ATPase pH 0 and NTR1 ag 0.
`C[C@H](CO)N1C[C@H](C)[C@@H](CN(C)S(=O)(=O)c2ccc(F)cc2)Oc2c(NC(=O)NC3CCCCC3)cccc2C1=O` gave CRFBP-R2 agonist 0, CRFR2-BP antag 3, V-ATPase pH 13*, NTR1 ag 6 and VATPase regulator 0.
COc1ccc(Nc2nnc(C)c(=O)[nH]2)c(OC)c1 was read as CRFBP-R2 agonist 0, CRFR2-BP antag 0, V-ATPase pH 11*, NTR1 ag 1 and VATPase regulator -1.
`O=C(CSC1=NCCS1)Nc1ccc(F)cc1` gave CRFBP-R2 agonist -1, CRFR2-BP antag 16, V-ATPase pH 0, NTR1 ag -1 and VATPase regulator -1.
For CC1CCCN(CCC(=O)c2ccc(Br)cc2)C1 (stereo unspecified) the results were CRFBP-R2 agonist 3, CRFR2-BP antag -12, V-ATPase pH 8.8*, NTR1 ag 1 and VATPase regulator 16.
Screening CCOc1cc(CNCc2cccnc2)ccc1OCC(=O)NC(C)(C)C returned CRFBP-R2 agonist 5, CRFR2-BP antag 7, V-ATPase pH -1 and NTR1 ag 0.
O=C(c1ccccc1)N1N=C(c2ccccc2)CC1c1ccccc1[N+](=O)[O-] (stereo unspecified) was read as CRFBP-R2 agonist 0, CRFR2-BP antag -25, V-ATPase pH -1 and NTR1 ag 3.
For O=[N+]([O-])c1ccc2c(c1)-c1ccccc1C2=NO the results were CRFBP-R2 agonist -5, CRFR2-BP antag 5, V-ATPase pH 20* and VATPase regulator 119*.
COc1cccc(NC(=O)c2ccccc2-c2ccccc2)c1 was read as CRFBP-R2 agonist 0, CRFR2-BP antag 16, V-ATPase pH 8.8*, NTR1 ag 2 and VATPase regulator -3.
For O=C(CCSC1=NCCCN1)c1ccc(F)cc1 the results were CRFBP-R2 agonist -4, CRFR2-BP antag 23, V-ATPase pH 25 and VATPase regulator 45*.
Screening COc1cc(/C=N/NC(=O)CN2CCCCC2)ccc1OCc1ccccc1 returned CRFBP-R2 agonist 6, CRFR2-BP antag -12, V-ATPase pH 9.6*, NTR1 ag 1 and VATPase regulator -2.
O=C(c1ccc(O)cc1)c1ccc(O)cc1O was read as CRFBP-R2 agonist -1, CRFR2-BP antag -9, V-ATPase pH 0 and NTR1 ag -1.
CCOc1ccc(N=c2scc(-c3ccccc3)n2CCO)cc1 was read as CRFBP-R2 agonist -3, CRFR2-BP antag 2, V-ATPase pH -4 and NTR1 ag 2.
CSCCC(NC(=O)c1cccc(C)c1)C(=O)NCc1cccs1 (stereo unspecified) was read as CRFBP-R2 agonist -1, CRFR2-BP antag -6, V-ATPase pH -1 and NTR1 ag -2.
O=C(COC(=O)Cc1ccc(Cl)cc1)NCc1cccs1 was read as CRFBP-R2 agonist 0, CRFR2-BP antag 5, V-ATPase pH 2 and NTR1 ag -1.
Screening CN(C)S(=O)(=O)N1C(=O)c2ccccc2C1=O returned CRFBP-R2 agonist 1, CRFR2-BP antag 4, V-ATPase pH -2 and NTR1 ag 0.
Screening CCOC(=O)c1cn2nc(Oc3ccc(NC(C)=O)cc3)ccc2n1 returned CRFBP-R2 agonist -2, CRFR2-BP antag 12, V-ATPase pH 0 and NTR1 ag -1.
`CC(C)OCCCNC(=O)c1cccc2c1C(=O)c1ccc(Cl)cc1S2(=O)=O` gave CRFBP-R2 agonist -1, CRFR2-BP antag -3, V-ATPase pH -2 and NTR1 ag 8.
CC(=O)c1ccc(NC(=O)CSc2n[nH]c(-c3cccnc3)n2)cc1 was read as CRFBP-R2 agonist -1, CRFR2-BP antag -5, V-ATPase pH -4 and NTR1 ag -1.
`O=C(NCCc1ccccc1F)C1CCCN(c2nc3ccccc3s2)C1` (stereo unspecified) gave CRFBP-R2 agonist 0, CRFR2-BP antag 7, V-ATPase pH 3 and NTR1 ag 0.
CC1OC(OC2C(CO)OC(OCC3OC(OC(=O)[C@@]45CCC(C)(C)C[C@@H]4C4=CC[C@@H]6[C@@]7(C)CCC(OC8OCC(O)C(O)C8OC8OC(C)C(O)C(O)C8O)[C@@](C)(CO)C7CC[C@@]6(C)[C@]4(C)CC5)C(O)C(O)C3O)C(O)C2O)C(O)C(O)C1O (stereo partly specified) was read as CRFBP-R2 agonist 2, CRFR2-BP antag 12 and V-ATPase pH -1.
`CNC(=O)c1ccsc1NC(=O)CS(=O)(=O)c1ccc(Cl)cc1` gave CRFBP-R2 agonist -1, CRFR2-BP antag 9, V-ATPase pH 6 and NTR1 ag 2.
For O=C(CSc1n[nH]c(-c2ccco2)n1)Nc1ccccc1Cl the results were CRFBP-R2 agonist 1, CRFR2-BP antag 4, V-ATPase pH 12*, NTR1 ag 0 and VATPase regulator -3.
For CN(C(=O)CSc1nc2ccc(Cl)cc2[nH]1)C1CCS(=O)(=O)C1 (stereo unspecified) the results were CRFBP-R2 agonist -1, CRFR2-BP antag 13, V-ATPase pH -4 and NTR1 ag 1.
Cc1ccc(C(=O)Nc2ccccc2N2CCCC2)cc1 was read as CRFBP-R2 agonist 2, CRFR2-BP antag 15, V-ATPase pH -3 and NTR1 ag 0.
Screening O=C(Nc1ccccc1N1CCCC1)C1CCN(C(=O)c2ccc(Cl)cc2)CC1 returned CRFBP-R2 agonist -2, CRFR2-BP antag -21, V-ATPase pH -7 and NTR1 ag -1.
For CCN(C(=O)C(C)OC(=O)c1nn(-c2ccccc2C(F)(F)F)cc1O)c1ccccc1 (stereo unspecified) the results were CRFBP-R2 agonist 8, CRFR2-BP antag -11, V-ATPase pH -1 and NTR1 ag 0.
